{
  "source": "the supplement of paper PMC12532568",
  "note": "Counter-ions that a name gives are not always drawn.",
  "data": [
    {"system": "Danio rerio larvae Tg(actc1b:ZsGreen-LC3), 3 dpf", "assay": "LC3 puncta relative area vs vehicle, with NH4Cl (autophagic flux) (log2 fold change); higher = more autophagy", "settings": "10 µM; treatment time 16 h; NH4Cl: + 100 mM, 4 h", "procedure": "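Transgenic Tg(actc1b:ZsGreen-map1lc3) zebrafish larvae (2 dpf) were treated for 16 h with Tocris library compounds at 10 µM (n = 12 larvae per compound). Skeletal-muscle LC3 puncta area relative to body area was measured by high-content confocal imaging before and after 4 h of 100 mM NH4Cl (autophagic flux), normalised to vehicle (DMSO), and reported as log2 fold change.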", "values": [
      {"smiles": "c1ccc2c(c1)[I+]c1ccccc1-2", "note": "[Diphenyleneiodonium chloride]", "LC3 puncta (log2)": 0.545},
      {"smiles": "c1ccc2sc(C3(N4CCCCC4)CCCCC3)cc2c1", "note": "[BTCP maleate]", "LC3 puncta (log2)": 0.575},
      {"smiles": "CN1C[C@H](CNC(=O)OCc2ccccc2)C[C@@H]2c3cccc4c3c(cn4C)C[C@H]21", "note": "[Metergoline]", "LC3 puncta (log2)": 0.408},
      {"smiles": "C=C(C)[C@H]1CN[C@H](C(=O)O)[C@H]1CC(=O)O", "note": "[Kainic acid]", "LC3 puncta (log2)": 0.23},
      {"smiles": "c1ccc(C2CNCc3ccccc32)cc1", "note": "(stereo not given) [4-Phenyl-1,2,3,4-tetrahydroisoquinoline hydrochloride]", "LC3 puncta (log2)": 0.39},
      {"smiles": "Fc1ccc(C(OCCN2CCN(C/C=C/c3ccccc3)CC2)c2ccc(F)cc2)cc1", "LC3 puncta (log2)": 0.995},
      {"smiles": "c1ccc(CCCN2CCN(CCOC(c3ccccc3)c3ccccc3)CC2)cc1", "LC3 puncta (log2)": 0.346},
      {"smiles": "C[C@H](N)Cc1cnc[nH]1", "LC3 puncta (log2)": 0.58},
      {"smiles": "CC(=O)NCCc1c[nH]c2ccccc12", "note": "[N-Acetyltryptamine]", "LC3 puncta (log2)": 0.0329},
      {"smiles": "Cc1cc(C)cc(C(=O)OC2C[C@H]3CC[C@@H](C2)N3C)c1", "note": "(stereo not given in full) [Tropanyl-3,5-dimethylbenzoate]", "LC3 puncta (log2)": 0.418},
      {"smiles": "C(=C\\c1ccccc1)/CN1CCN(CCOC(c2ccccc2)c2ccccc2)CC1", "LC3 puncta (log2)": 0.791},
      {"smiles": "CCCN(CCC)C1CCc2ccc(O)cc2C1", "note": "(stereo not given) [7-Hydroxy-DPAT hydrobromide]", "LC3 puncta (log2)": 0.179},
      {"smiles": "CN1C(=O)CCS(=O)(=O)C1c1ccc(Cl)cc1", "note": "(stereo not given) [Chlormezanone]", "LC3 puncta (log2)": 0.287},
      {"smiles": "O=c1[nH]oc2c1CCNC2", "note": "[THIP hydrochloride]", "LC3 puncta (log2)": 0.742},
      {"smiles": "S=C=Nc1cccc(C2(N3CCCCC3)CCCCC2)c1", "note": "[Metaphit]", "LC3 puncta (log2)": 0.576},
      {"smiles": "CN1[C@@H]2CC[C@H]1C[C@@H](OC(=O)c1cc(Cl)cc(Cl)c1)C2", "LC3 puncta (log2)": 0.686},
      {"smiles": "CO[C@]12C[C@@H](COC(=O)c3cncc(Br)c3)CN(C)[C@@H]1Cc1cn(C)c3cccc2c13", "note": "[Nicergoline]", "LC3 puncta (log2)": 0.397},
      {"smiles": "CCCN[C@@H]1CCc2c(OC)cccc2[C@@H]1C", "note": "[(+)-AJ 76 hydrochloride]", "LC3 puncta (log2)": 0.353},
      {"smiles": "Cn1cnc(CCN)c1", "note": "[N?-Methylhistamine dihydrochloride]", "LC3 puncta (log2)": 0.559},
      {"smiles": "NC(C(=O)O)c1nn[nH]n1", "note": "(racemic) [(RS)-(Tetrazol-5-yl)glycine]", "LC3 puncta (log2)": 0.357},
      {"smiles": "O=C1NCN(c2ccccc2)C12CCN(CC1COc3ccccc3O1)CC2", "note": "(stereo not given) [Spiroxatrine]", "LC3 puncta (log2)": 0.649},
      {"smiles": "CCC(Oc1ccc(Cl)cc1)C(=O)OC1C[C@H]2CC[C@@H](C1)N2C", "note": "(stereo not given in full) [SM-21 maleate]", "LC3 puncta (log2)": 0.294},
      {"smiles": "O=C(O)/C=C/CO", "note": "[trans-4-Hydroxycrotonic acid]", "LC3 puncta (log2)": 0.0547},
      {"smiles": "O=C(O)Cc1cccnc1C(=O)O", "note": "[Homoquinolinic acid]", "LC3 puncta (log2)": 0.499},
      {"smiles": "N[C@@]1(C(=O)O)CC[C@@H](C(=O)O)C1", "LC3 puncta (log2)": 0.292},
      {"smiles": "Cc1ccc(C[N+](C)(C)C)o1", "note": "[5-Methylfurmethiodide]", "LC3 puncta (log2)": 0.316},
      {"smiles": "NCCc1c[nH]c2ccc(C(N)=O)cc12", "note": "[5-Carboxamidotryptamine maleate]", "LC3 puncta (log2)": 0.571},
      {"smiles": "S=C(NC1CCCCC1)N1CCC(c2cnc[nH]2)CC1", "note": "[Thioperamide]", "LC3 puncta (log2)": 0.48},
      {"smiles": "COc1ccc(CNC(=O)/C=C/c2ccc3[nH]cc(CCN(C)C)c3c2)cc1", "LC3 puncta (log2)": 0.115},
      {"smiles": "Fc1ccc(C(OCCN2CCN(CCCc3ccccc3)CC2)c2ccc(F)cc2)cc1", "LC3 puncta (log2)": 0.781},
      {"smiles": "O=C(CCCN1CCC2(CC1)C(=O)N(Cc1cccc(F)c1)CN2c1ccccc1)c1ccc(F)cc1", "note": "[3'-Fluorobenzylspiperone maleate]", "LC3 puncta (log2)": 1.38},
      {"smiles": "CS(=O)(=O)Nc1ccc(Cc2noc(-c3ccc4[nH]cc(CCN)c4c3)n2)cc1", "LC3 puncta (log2)": 0.382},
      {"smiles": "CC(N)Cc1cnc[nH]1", "note": "(stereo not given)", "LC3 puncta (log2)": 0.293},
      {"smiles": "CC(C)[C@@]1(NC(=O)[C@@H]2C[C@@H]3c4cccc5[nH]cc(c45)C[C@H]3N(C)C2)O[C@@]2(O)[C@@H]3CCCN3C(=O)[C@H](Cc3ccccc3)N2C1=O", "note": "[Dihydroergocristine mesylate]", "LC3 puncta (log2)": 0.198},
      {"smiles": "CC(C)C[C@H]1C(=O)N2CCC[C@H]2[C@]2(O)O[C@](NC(=O)[C@@H]3C=C4c5cccc6[nH]c(Br)c(c56)C[C@H]4N(C)C3)(C(C)C)C(=O)N12", "note": "[Bromocriptine mesylate]", "LC3 puncta (log2)": 0.623},
      {"smiles": "CC(C(=O)OC1CC2CCC(C1)N2C)c1ccc(Br)cc1", "note": "(stereo not given) [PG-9 maleate]", "LC3 puncta (log2)": 0.169},
      {"smiles": "CCCCCCC[n+]1ccc(-c2cc[n+](CCCCCCC)cc2)cc1", "note": "[DHBP dibromide]", "LC3 puncta (log2)": 0.343},
      {"smiles": "Cc1onc(O)c1CC(N)C(=O)O", "note": "(racemic)", "LC3 puncta (log2)": 0.2},
      {"smiles": "Oc1ccc2c3c1O[C@H]1c4[nH]c5ccccc5c4C[C@@]4(O)[C@@H](C2)N(CC2CC2)CC[C@]314", "note": "[Naltrindole hydrochloride]", "LC3 puncta (log2)": 0.551},
      {"smiles": "N=C(N)NN", "note": "[Aminoguanidine hydrochloride]", "LC3 puncta (log2)": 0.662}
    ]}
  ]
}
